# KB-V1 MDR tox: KB-V1 MDR subline cytotoxicity; KB-V1 MDR cells viability, CellTiter-Glo, 72 h; Potency, µM (doses to about 46.1 µM), most hits filed as cytotoxic; hit rate 3.4% among 400,000; AID 1347076; further: nearly all actives have a fitted effect of over 60% in size
#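 In this primary screen, KB-V1 cells overexpressing P-gp are incubated with library compounds (lowest to highest concentration) for 72 h at 37 degrees C before a luminescent ATP viability read.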
# HT1080-NT tox: kills 2HG-producing HT-1080-NT fibrosarcoma cells; Potency, µM (top dose mostly 46.1 µM), without a hit: top-dose activity, negative = less viability, actives largely listed as cytotoxic; HT-1080-NT fibrosarcoma viability, CellTiter-Glo ATP luminescence, 48 h; hit rate 1.6% among 360,000;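 further: NT is the 2HG producing partner of a matched IDH1 knockdown line; 0% = DMSO-treated cells and -100% = media-only wells without cells; nearly all actives have a fitted effect of over 55% in size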
#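 A 48-hour cytotoxicity screen used HT-1080-NT cells plated 2 hours before compound delivery. ATP-based CellTiter-Glo luminescence measured viability, normalized to DMSO and no-cell controls.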
# KB-3-1 cytotox: KB-3-1 parental cell cytotoxicity | KB-3-1 viability, CellTiter-Glo ATP luminescence, 72 h | Potency, µM (top dose mostly 46.1 µM), actives largely listed as cytotoxic | hit rate 1.4% among 400,000 | AID 1347075; further: nearly all actives have a fitted effect of over 60% in size
#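 Viability of parental KB-3-1 cells, measured by CellTiter-Glo luminescence, followed a 72 h incubation at 37 °C with pinned compounds in phenol-red-free DMEM containing 10% FBS.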
# DT40 TDP1 CPT: growth inhibition of DT40 Tdp1-/-;hTDP1 cells with camptothecin (screen for TDP1 inhibitors). chicken DT40 Tdp1-/-;hTDP1 cells + 20 nM CPT, ATP luminescence, 48 h. Potency, µM (titrated, usually from 46.2 µM), for the others: top-dose activity change, negative = growth inhibition, most hits filed as inhibitors. hit rate 12% among 420,000; further: nearly all actives have a fitted effect of over 55% in size
#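 Chicken DT40 Tdp1-/- cells complemented with human TDP1, 400 cells/well, exposed to compounds plus 20 nM camptothecin for at least 48 h at 37 C; viability read as ATP content by CellTiter-Glo luminescence.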
# HT1080 IDH1KD tx: HT-1080 IDH1 knockdown cell toxicity (counter line); HT-1080 IDH1 knockdown viability, ATP luminescence, 48 h; Potency, µM (doses to about 46.1 µM), for the others: at the highest dose activity, negative = toxicity, most hits filed as cytotoxic; hit rate 2% among 360,000; AID 686971;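 further: 0% = DMSO wells and -100% = cell-free medium wells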
#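 Using the IDH1-knockdown HT-1080 line run in the same batch and compound series as the NT line, viability after 48 h at 37 °C was determined by CellTiter-Glo luminescence and expressed as % activity.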
# TDP1 cell noCPT: qHTS for Inhibitors of human tyrosyl-DNA phosphodiesterase 1 (TDP1): qHTS in cells in absence of CPT. DT40 Tdp1-/- hTDP1 cells, no CPT, ATP luminescence, 48 h. Potency, µM (series often up to 46.2 µM), without a hit: at the top dose activity change, negative = growth inhibition, actives largely listed as inhibitors. hit rate 15% among 420,000. AID 686978, 2013; further: nearly all actives have a fitted effect of over 55% in size
#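 Chicken DT40 Tdp1-/- cells stably complemented with human TDP1 were seeded at 400 cells/well with DMSO in place of 20 nM camptothecin. After compound pinning, cells grew at least 48 hr at 37 °C; viability read by CellTiter-Glo luminescence.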
# * = called active by the depositor; i = inactive; ? = inconclusive; nt = no result given. Shown are actives, neighbours in structure and some others; about 19% of the full set was active somewhere. The call rests on the fitted dose curve; in most records, active means well fitted curve in the direction sought with a large enough effect; inconclusive means small, poorly fitted or top-dose-only effect, or another doubt; inactive means no such curve, though single readings can be large; an effect the other way counts as inactive or inconclusive. Unless noted, on the % scale 0 is the no-effect control and ±100 the full control effect; potency means the concentration at half of the fitted maximal effect.
SMILES,KB-V1 MDR tox,HT1080-NT tox,KB-3-1 cytotox,DT40 TDP1 CPT,HT1080 IDH1KD tx,TDP1 cell noCPT
Cc1ccc(NC(=O)C2(C)CCN2CCc2ccccc2)cc1O (stereo not given),i,1.0%,i,-24.2%,0.0%,-21.4%
CCOc1ccc(-c2cc(C(=O)Nc3ccc(F)cc3)[nH]n2)c(C)c1,i,?,i,-11.1%,20.6%,-5.1%
NC(=O)C1=C[C@H](c2ccc(Br)cc2)C[C@H](OCc2ccc(CO)cc2)O1,i,6.1%,i,13µM*,7.0%,20.6µM*
CCCCCCCNC(=O)C1(CC2CC(c3cccc(Br)c3)=NO2)CCN(C(=O)c2ccccc2)CC1 (stereo not given),i,-3.5%,i,?,-1.9%,?
CCOCCCNC(=O)CNC(=S)N(Cc1ccc(C)cc1)Cc1ccco1,?,8.9%,i,?,6.0%,-0.3%
CC1CC(C)CN(CC(=O)NNC(=O)COc2ccc(Cl)cc2)C1 (stereo not given),?,10.7%,i,-19.7%,1.4%,-4.0%
O=C(Cn1ccccc1=O)NCc1ccc(F)cc1,i,24.5%,i,5.6%,9.5%,2.7%
O=C(Cc1csc(Nc2nc(=S)[nH]c3ccccc23)n1)NCCCN1CCN(c2ccccc2F)CC1,14.6µM*,20.6µM*,?,8.2µM*,20.6µM*,14.6µM*
Cc1ccc(Cc2c(-c3cccc(Br)c3)nc3cc(C)c(Br)c(C)n23)cc1,i,-0.6%,i,?,-4.3%,?
COc1ccc([C@H]2CC(=O)C[C@@H](CCn3cc(-c4ccncc4)nn3)O2)cc1,i,6.6%,i,-24.4%,1.7%,?
COc1ccc(C(=O)NCC(=O)OCC(=O)N2CCC(C)CC2)cc1OC,i,-15.8%,i,15.0%,-2.7%,-15.3%
Cc1ccc(/C=C/C(=O)NC(=S)Nc2ccc(S(=O)(=O)Nc3cc(C)on3)cc2)cc1,i,-17.9%,?,7.1%,-18.7%,0.8%
Cc1ccc(C2NC(=O)c3ccccc3N2)s1 (stereo not given),7.31µM*,?,4.61µM*,5.8µM*,14.6µM*,4.61µM*
COC(=O)C[C@@H]1CC[C@@H](NS(=O)(=O)c2ccccc2OC)[C@@H](CO)O1,i,17.7%,i,-10.3%,13.0%,30.3%
COc1ccc2cc(C(=O)C3CCCN(C(=O)/C=C/c4ccccn4)C3)ccc2c1 (stereo not given),?,-10.0%,i,?,-2.6%,20.6µM*
CCCNC(=O)c1ccccc1SCc1c(C)noc1C,i,5.9%,i,-7.5%,9.2%,-5.7%
Cc1cc(Oc2ccccc2)nc(-c2ccccc2O)n1,i,-2.5%,i,-11.7%,-4.6%,-19.5%
COc1cccc(Cn2c(CNC(=O)c3cc([N+](=O)[O-])ccc3Cl)nc3cccnc32)c1,nt,nt,nt,16.4µM*,nt,?
Cc1cccc(Cn2c(=O)c3c(nc4n3CCCN4Cc3ccccc3)n(C)c2=O)c1,?,5.8%,?,?,3.1%,11.2µM*
CN(C(=O)COC(=O)CSc1ccccc1)c1c(N)n(Cc2ccccc2)c(=O)[nH]c1=O,i,0.4%,i,5.8%,-3.0%,-4.5%
COc1ccc(CC(=O)Nc2cc3oc4ccccc4c3cc2OC)cc1,i,-12.5%,i,?,-12.5%,?
CC1CCCC(C)N1CCCNC(=O)c1cc2c(s1)-c1ccccc1OC2 (stereo not given),i,?,i,?,20.6µM*,?
COCc1cc(C)nc(SCC(=O)Nc2nc(C)cs2)c1C#N,i,?,?,?,2.5%,16.4µM*

# Screens from PubChem.
